# Laboratory results published in PubChem BioAssay (EPA / NIEHS).
# Active and inactive are the calls of the source. How the source made its calls: active means hit-call score of the fitted dose curve at least 0.9, where 1 is the maximum; inactive means score below 0.9.
# Key:
# Conditions in all cases: mRNA level, 48 h; actives raise or lower the signal
# [1] = read-out: Tumor necrosis factor receptor superfamily member 6 (Homo sapiens) (UniProt P25445); experiment: LTEA_HepaRG_FAS: Life Technologies and Expression Analysis (LTEA) Assay for Fas cell surface death receptor (FAS) using HepaRG (AID 2283447)
# Method in brief: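 Differentiated human HepaRG cells, pre-cultured 48 h, were exposed in duplicate for 48 h to 8-point half-log concentrations (top 100 uM, 0.5% DMSO) in serum-free induction medium; FAS mRNA measured by qRT-PCR, normalized to ACTB/GAPDH/POLR2A, bidirectional fit versus DMSO.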
# [2] = read-out: Fatty acid synthase (Homo sapiens) (UniProt P49327); experiment: LTEA_HepaRG_FASN: Life Technologies and Expression Analysis (LTEA) Assay for Fatty Acid Synthase (FASN) using HepaRG (AID 2283448)
# Method in brief: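 HepaRG, 48 h exposure, 8-pt half-log series top 100 uM, 0.5% DMSO vehicle, duplicates. Readout: FASN transcript by Fluidigm qRT-PCR; housekeeping-normalized; bidirectional curve fit vs DMSO baseline.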
# [3] = read-out: Cyclin D2 (CCND2), CCND2 (gene 894); experiment: LTEA_HepaRG_CCND2: Life Technologies and Expression Analysis (LTEA) Assay for Cyclin D2 (CCND2) using HepaRG (AID 2283449);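 further: CCND2 transcript measured by TaqMan qRT-PCR and normalised to three housekeeping genes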
# Method in brief: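 In this HepaRG study, an eight-point concentration series (max 100 uM, 0.5% DMSO) is applied for 48 h. CCND2 mRNA change is derived by qRT-PCR normalised to ACTB, GAPDH and POLR2A.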
# [4] = read-out: Cyclin Dependent Kinase Inhibitor 1A (CDKN1A), CDKN1A (gene 1026); experiment: LTEA_HepaRG_CDKN1A: Life Technologies and Expression Analysis (LTEA) Assay for Cyclin Dependent Kinase Inhibitor 1A (CDKN1A) using HepaRG (AID 2283450)
# Method in brief: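 Gain or loss of CDKN1A transcript is scored by bidirectional fitting against 0.5% DMSO vehicle. Human HepaRG cultures receive chemicals for 48 h across an 8-point series peaking at 100 uM; expression comes from qRT-PCR.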
# [5] = read-out: Cyclin D1 (CCND1), CCND1 (gene 595); experiment: LTEA_HepaRG_CCND1: Life Technologies and Expression Analysis (LTEA) Assay for Cyclin D1 (CCND1) using HepaRG (AID 2283451);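 on AC50: TaqMan qRT-PCR transcript level normalised to ACTB GAPDH and POLR2A housekeeping genes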
# Method in brief: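 Expression change is measured by qRT-PCR in HepaRG cells after 48 h treatment across eight concentrations topping at 100 uM, with duplicate wells and DMSO (0.5%) serving as baseline for bidirectional fitting.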
# [6] = read-out: catalase (CAT), CAT (gene 847); experiment: LTEA_HepaRG_CAT: Life Technologies and Expression Analysis (LTEA) Assay for catalase (CAT) using HepaRG (AID 2283452);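 on AC50: TaqMan qRT-PCR signal normalized to ACTB GAPDH and POLR2A housekeeping genes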
# Method in brief: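 Differentiated HepaRG cells in serum-free induction medium were dosed 48 h in duplicate, eight half-log concentrations from 100 uM in 0.5% DMSO. Transcript measured by TaqMan qRT-PCR, normalised to ACTB/GAPDH/POLR2A, fitted bidirectionally against DMSO.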
# [7] = read-out: flavin-containing dimethylaniline monooxygenases 3 (FMO3), FMO3 (gene 2328); experiment: LTEA_HepaRG_FMO3: Life Technologies and Expression Analysis (LTEA) Assay for flavin-containing dimethylaniline monooxygenases 3 (FMO3) using HepaRG (AID 2283453);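 on AC50: FMO3 transcript by TaqMan qRT-PCR normalized to ACTB GAPDH and POLR2A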
# Method in brief: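 Eight-point concentration-response in serum-free HepaRG cultures (top 100 uM, 0.5% DMSO, 48 h). Read-out: FMO3 mRNA level normalized to three endogenous control genes, fitted bidirectionally versus vehicle.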
# [8] = read-out: Cytochrome P450 (CYP1A1), CYP1A1 (gene 1543); experiment: LTEA_HepaRG_CYP1A1: Life Technologies and Expression Analysis (LTEA) Assay for Cytochrome P450 (CYP1A1) using HepaRG (AID 2283454)
# Method in brief: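 Using HepaRG cultures with 0.5% DMSO as vehicle, eight-concentration exposures (max 100 uM) lasted 48 h. Transcript levels were measured by TaqMan qRT-PCR and normalized to ACTB, GAPDH and POLR2A.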
# [9] = read-out: CFLAR gene, CFLAR (gene 8837); experiment: LTEA_HepaRG_CFLAR: Life Technologies and Expression Analysis (LTEA) Assay for CFLAR gene using HepaRG (AID 2283455)
# Method in brief: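 Gain- or loss-of-signal changes in CFLAR transcript were fitted bidirectionally relative to 0.5% DMSO. Cells (HepaRG, duplicate wells) were dosed for 48 h across eight half-log concentrations topping at 100 uM; quantitation by TaqMan qRT-PCR.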
# [10] = read-out: Forkhead box O1 (FOXO1), FOXO1 (gene 2308); experiment: LTEA_HepaRG_FOXO1: Life Technologies and Expression Analysis (LTEA) Assay for Forkhead box O1 (FOXO1) using HepaRG (AID 2283456)
# Method in brief: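 Using one lot of HepaRG hepatic cells kept in 0.5% DMSO, the team applied test chemicals in duplicate, half-log dilutions from 100 uM, for 48 h. Expression, normalised to ACTB/GAPDH/POLR2A, was compared with vehicle in either direction.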
# Sequence of Fatty acid synthase (Homo sapiens) (P49327 whole entry, looked up): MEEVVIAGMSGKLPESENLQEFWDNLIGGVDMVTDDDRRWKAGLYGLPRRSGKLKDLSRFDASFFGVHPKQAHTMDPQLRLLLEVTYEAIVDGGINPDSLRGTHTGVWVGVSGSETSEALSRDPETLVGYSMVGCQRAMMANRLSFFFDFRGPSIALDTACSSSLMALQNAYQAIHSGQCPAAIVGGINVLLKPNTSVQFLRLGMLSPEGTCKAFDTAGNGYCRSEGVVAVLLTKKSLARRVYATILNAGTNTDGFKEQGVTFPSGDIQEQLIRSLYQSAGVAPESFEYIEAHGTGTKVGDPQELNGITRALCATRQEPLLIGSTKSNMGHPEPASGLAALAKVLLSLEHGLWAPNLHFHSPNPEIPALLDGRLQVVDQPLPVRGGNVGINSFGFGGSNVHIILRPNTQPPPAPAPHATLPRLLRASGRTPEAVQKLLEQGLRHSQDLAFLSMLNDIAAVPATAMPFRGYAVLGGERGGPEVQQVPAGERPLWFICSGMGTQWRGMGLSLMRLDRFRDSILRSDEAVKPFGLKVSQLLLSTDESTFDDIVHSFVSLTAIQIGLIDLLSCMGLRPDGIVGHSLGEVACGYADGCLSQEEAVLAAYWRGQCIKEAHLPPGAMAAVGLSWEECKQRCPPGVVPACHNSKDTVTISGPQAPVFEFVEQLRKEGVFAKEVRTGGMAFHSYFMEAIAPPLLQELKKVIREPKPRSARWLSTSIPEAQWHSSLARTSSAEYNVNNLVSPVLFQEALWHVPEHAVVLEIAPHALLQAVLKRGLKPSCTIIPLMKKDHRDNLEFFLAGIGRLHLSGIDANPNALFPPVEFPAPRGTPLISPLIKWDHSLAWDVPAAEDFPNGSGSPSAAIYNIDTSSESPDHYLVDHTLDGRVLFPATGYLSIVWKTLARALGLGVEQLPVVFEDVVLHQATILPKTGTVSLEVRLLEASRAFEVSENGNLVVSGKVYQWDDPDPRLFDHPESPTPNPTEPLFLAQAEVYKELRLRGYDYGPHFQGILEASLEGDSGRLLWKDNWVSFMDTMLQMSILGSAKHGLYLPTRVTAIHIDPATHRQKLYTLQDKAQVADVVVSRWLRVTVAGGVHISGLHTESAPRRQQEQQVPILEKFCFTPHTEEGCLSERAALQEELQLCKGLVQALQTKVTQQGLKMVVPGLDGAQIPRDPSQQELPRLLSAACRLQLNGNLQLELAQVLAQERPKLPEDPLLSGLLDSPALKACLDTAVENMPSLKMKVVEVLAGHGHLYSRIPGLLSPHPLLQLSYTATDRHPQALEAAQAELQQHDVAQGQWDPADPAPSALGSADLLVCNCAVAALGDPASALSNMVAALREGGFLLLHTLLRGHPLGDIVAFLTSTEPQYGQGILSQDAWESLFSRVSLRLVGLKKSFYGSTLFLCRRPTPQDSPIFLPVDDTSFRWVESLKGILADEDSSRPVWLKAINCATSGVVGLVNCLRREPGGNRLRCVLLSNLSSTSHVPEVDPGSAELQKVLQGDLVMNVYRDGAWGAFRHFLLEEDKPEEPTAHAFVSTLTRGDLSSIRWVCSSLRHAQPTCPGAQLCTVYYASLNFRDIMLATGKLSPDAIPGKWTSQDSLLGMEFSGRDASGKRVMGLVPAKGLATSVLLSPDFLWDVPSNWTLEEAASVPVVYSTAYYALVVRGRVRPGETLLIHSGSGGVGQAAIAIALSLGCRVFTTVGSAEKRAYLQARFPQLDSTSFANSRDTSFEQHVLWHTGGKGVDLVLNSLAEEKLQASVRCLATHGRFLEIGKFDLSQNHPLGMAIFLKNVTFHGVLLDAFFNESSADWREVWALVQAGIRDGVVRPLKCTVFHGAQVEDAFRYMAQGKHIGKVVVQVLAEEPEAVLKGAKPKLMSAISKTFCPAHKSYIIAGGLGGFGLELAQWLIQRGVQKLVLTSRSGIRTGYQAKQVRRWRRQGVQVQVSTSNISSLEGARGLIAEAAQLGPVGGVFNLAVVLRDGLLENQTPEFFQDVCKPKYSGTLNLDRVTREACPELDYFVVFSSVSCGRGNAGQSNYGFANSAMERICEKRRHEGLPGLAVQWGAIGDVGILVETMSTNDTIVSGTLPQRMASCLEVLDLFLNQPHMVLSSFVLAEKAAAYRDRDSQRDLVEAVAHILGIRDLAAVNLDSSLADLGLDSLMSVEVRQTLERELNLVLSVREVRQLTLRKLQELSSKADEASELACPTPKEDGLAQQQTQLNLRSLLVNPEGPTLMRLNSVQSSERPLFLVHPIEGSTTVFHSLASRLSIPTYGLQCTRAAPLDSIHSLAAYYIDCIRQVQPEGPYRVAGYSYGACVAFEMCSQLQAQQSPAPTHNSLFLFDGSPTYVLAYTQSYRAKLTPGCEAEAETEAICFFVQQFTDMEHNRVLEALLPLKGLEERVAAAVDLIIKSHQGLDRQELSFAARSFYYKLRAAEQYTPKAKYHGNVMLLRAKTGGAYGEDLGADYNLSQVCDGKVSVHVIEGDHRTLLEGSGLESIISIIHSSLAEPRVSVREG
smiles,measurement,setting,value
Cc1ccc(C(C)C)c(O)c1,outcome,[1],inactive
same,outcome,[2],inactive
same,outcome,[3],inactive
same,outcome,[4],inactive
same,outcome,[5],inactive
same,outcome,[6],inactive
same,outcome,[7],inactive
same,outcome,[8],inactive
same,outcome,[9],inactive
same,outcome,[10],inactive
Clc1cc(Cl)c(Cl)cc1Cl,outcome,[1],inactive
same,outcome,[2],inactive
same,outcome,[3],inactive
same,outcome,[4],inactive
same,outcome,[5],inactive
same,outcome,[6],inactive
same,outcome,[7],inactive
same,AC50,[8],50 µM (active)
same,outcome,[9],inactive
same,outcome,[10],inactive
CCCCc1ccc2c(n1)[C@@H](c1ccc(OC)cc1C[C@H](C)C(=O)O)[C@H](C(=O)O)[C@H]2c1ccc2c(c1)OCO2,outcome,[1],inactive
same,outcome,[2],inactive
same,outcome,[3],inactive
same,outcome,[4],inactive
same,outcome,[5],inactive
same,outcome,[6],inactive
same,outcome,[7],inactive
same,AC50,[8],71.7 µM (active)
same,outcome,[9],inactive
same,outcome,[10],inactive
CCCCOC(=O)CCCCCCCCC(=O)OCCCC,outcome,[1],inactive
same,outcome,[2],inactive
same,outcome,[4],inactive
same,outcome,[5],inactive
same,outcome,[6],inactive
same,outcome,[8],inactive
same,outcome,[9],inactive
same,outcome,[10],inactive
COc1cc(C=O)ccc1O,outcome,[1],inactive
same,outcome,[2],inactive
same,outcome,[3],inactive
same,outcome,[4],inactive
same,outcome,[5],inactive
same,outcome,[6],inactive
same,outcome,[8],inactive
same,outcome,[9],inactive
same,outcome,[10],inactive
C[Si]1(C)O[Si](C)(C)O[Si](C)(C)O[Si](C)(C)O1,outcome,[1],inactive
same,outcome,[2],inactive
same,outcome,[3],inactive
same,outcome,[4],inactive
same,outcome,[5],inactive
same,outcome,[6],inactive
same,outcome,[8],inactive
same,outcome,[9],inactive
same,outcome,[10],inactive
CCCCCCCCCCC,outcome,[1],inactive
same,outcome,[2],inactive
same,outcome,[3],inactive
same,outcome,[4],inactive
same,outcome,[5],inactive
same,outcome,[6],inactive
same,AC50,[8],50 µM (active)
same,outcome,[9],inactive
same,outcome,[10],inactive
CC(=O)C(C)=CC1C(C)=CCCC1(C)C (stereo not given),outcome,[1],inactive
same,outcome,[2],inactive
same,outcome,[4],inactive
same,outcome,[5],inactive
same,outcome,[6],inactive
same,outcome,[7],inactive
same,outcome,[8],inactive
same,outcome,[9],inactive
same,outcome,[10],inactive
O=c1[nH]cc(F)c(=O)[nH]1,AC50,[1],31.3 µM (active)
same,outcome,[2],inactive
same,AC50,[4],35.5 µM (active)
same,outcome,[5],inactive
same,AC50,[6],30.7 µM (active)
same,AC50,[7],36.3 µM (active)
same,outcome,[8],inactive
same,outcome,[9],inactive
same,outcome,[10],inactive
CCCCC(CC)COC(=O)CC(C(=O)OCC(CC)CCCC)S(=O)(=O)O (stereo not given),AC50,[1],83.5 µM (active)
same,AC50,[2],80.5 µM (active)
same,outcome,[3],inactive
same,outcome,[4],inactive
same,AC50,[5],85.3 µM (active)
same,AC50,[6],86.6 µM (active)
same,AC50,[8],10.3 µM (active)
same,AC50,[9],81.7 µM (active)
same,AC50,[10],80.8 µM (active)
Cc1cccc(C)c1O,outcome,[1],inactive
same,outcome,[2],inactive
same,outcome,[3],inactive
same,outcome,[4],inactive
same,outcome,[5],inactive
same,outcome,[6],inactive
same,AC50,[8],50 µM (active)
same,outcome,[9],inactive
same,outcome,[10],inactive
CCCCCCCCCCO,outcome,[1],inactive
same,outcome,[2],inactive
same,outcome,[3],inactive
same,outcome,[4],inactive
same,outcome,[5],inactive
same,outcome,[6],inactive
same,outcome,[8],inactive
same,outcome,[9],inactive
same,outcome,[10],inactive
O=c1c(O)c(-c2ccc(O)c(O)c2)oc2cc(O)cc(O)c12,outcome,[1],inactive
same,outcome,[2],inactive
same,outcome,[4],inactive
same,outcome,[5],inactive
same,outcome,[6],inactive
same,AC50,[7],80 µM (active)
same,AC50,[8],0.634 µM (active)
same,outcome,[9],inactive
same,outcome,[10],inactive
C=CCOC(=O)c1ccccc1C(=O)OCC=C,outcome,[1],inactive
same,outcome,[2],inactive
same,outcome,[4],inactive
same,outcome,[5],inactive
same,outcome,[6],inactive
same,outcome,[7],inactive
same,AC50,[8],50 µM (active)
same,outcome,[9],inactive
same,outcome,[10],inactive
O=C(O)CCCCC(=O)O,outcome,[1],inactive
same,outcome,[2],inactive
same,outcome,[3],inactive
same,outcome,[4],inactive
same,outcome,[5],inactive
same,outcome,[6],inactive
same,AC50,[8],73.7 µM (active)
same,outcome,[9],inactive
same,outcome,[10],inactive
O=[N+]([O-])C(CO)(CO)CO,outcome,[1],inactive
same,outcome,[2],inactive
same,outcome,[3],inactive
same,outcome,[4],inactive
same,outcome,[5],inactive
same,outcome,[6],inactive
same,AC50,[8],25.3 µM (active)
same,outcome,[9],inactive
same,outcome,[10],inactive
COc1cc(S(=O)(=O)O)c(C)cc1N=Nc1c(O)ccc2cc(S(=O)(=O)O)ccc12,outcome,[1],inactive
same,outcome,[2],inactive
same,outcome,[3],inactive
same,outcome,[4],inactive
same,outcome,[5],inactive
same,outcome,[6],inactive
same,outcome,[9],inactive
same,outcome,[10],inactive
NCC1(Cc2noc(=O)[nH]2)CCCCC1,outcome,[1],inactive
same,outcome,[2],inactive
same,outcome,[4],inactive
same,outcome,[5],inactive
same,outcome,[6],inactive
same,outcome,[7],inactive
same,AC50,[8],73.3 µM (active)
same,outcome,[9],inactive
same,outcome,[10],inactive
C1CCC(SSC2CCCCC2)CC1,outcome,[1],inactive
same,outcome,[2],inactive
same,outcome,[4],inactive
same,outcome,[5],inactive
same,outcome,[6],inactive
same,outcome,[7],inactive
same,AC50,[8],50 µM (active)
same,outcome,[9],inactive
same,outcome,[10],inactive
CCCCN(CCCC)CCCC,outcome,[1],inactive
same,outcome,[2],inactive
same,outcome,[3],inactive
same,outcome,[4],inactive
same,outcome,[5],inactive
same,outcome,[6],inactive
same,outcome,[8],inactive
same,outcome,[9],inactive
same,outcome,[10],inactive
CCOC(=O)CCC(=O)OCC,AC50,[1],85.1 µM (active)
same,outcome,[2],inactive
same,outcome,[3],inactive
same,outcome,[4],inactive
same,outcome,[5],inactive
same,outcome,[6],inactive
same,outcome,[8],inactive
same,outcome,[9],inactive
same,outcome,[10],inactive
CCCCCCC(=O)OCC,outcome,[1],inactive
same,outcome,[2],inactive
same,outcome,[4],inactive
same,outcome,[5],inactive
same,outcome,[6],inactive
same,outcome,[7],inactive
same,AC50,[8],33.1 µM (active)
same,outcome,[9],inactive
same,outcome,[10],inactive
NCCO,outcome,[1],inactive
same,outcome,[2],inactive
same,outcome,[3],inactive
same,outcome,[4],inactive
same,outcome,[5],inactive
same,outcome,[6],inactive
same,AC50,[8],50 µM (active)
same,outcome,[9],inactive
same,outcome,[10],inactive
CC(C)(C)c1cc(O)c(C(C)(C)C)cc1O,AC50,[1],81.7 µM (active)
same,AC50,[2],50 µM (active)
same,outcome,[3],inactive
same,outcome,[4],inactive
same,outcome,[5],inactive
same,AC50,[6],78.8 µM (active)
same,AC50,[9],77.4 µM (active)
same,AC50,[10],77.7 µM (active)
CCCCCCCCCCCC(=O)OC,outcome,[1],inactive
same,outcome,[2],inactive
same,outcome,[3],inactive
same,outcome,[4],inactive
same,outcome,[5],inactive
same,outcome,[6],inactive
same,AC50,[8],60.3 µM (active)
same,outcome,[9],inactive
same,outcome,[10],inactive
